# Measured values published in PMC7862700, “An all-to-all approach to the identification of sequence-specific readers for epigenetic DNA modifications on cytosine”.
# Columns and labels:
# Assay in all cases: DAPPL (digital affinity profiling via proximity ligation, sequencing); 10 mM Tris-HCl pH 7.5, 50 mM NaCl, 1 mM DTT, 4% glycerol, room temperature, 30 min; GST-TFs on glutathione beads, 16-mer random dsDNA library, 0.1% formaldehyde crosslink after washing; high values mean tight binding
# Settings in all cases: protein: recombinant; tags: N-terminal GST; dsDNA, one strand shown
# [1] = molecular target: T1, FLI1 (Homo sapiens, UniProt Q01543 1-452)
# T1 sequence: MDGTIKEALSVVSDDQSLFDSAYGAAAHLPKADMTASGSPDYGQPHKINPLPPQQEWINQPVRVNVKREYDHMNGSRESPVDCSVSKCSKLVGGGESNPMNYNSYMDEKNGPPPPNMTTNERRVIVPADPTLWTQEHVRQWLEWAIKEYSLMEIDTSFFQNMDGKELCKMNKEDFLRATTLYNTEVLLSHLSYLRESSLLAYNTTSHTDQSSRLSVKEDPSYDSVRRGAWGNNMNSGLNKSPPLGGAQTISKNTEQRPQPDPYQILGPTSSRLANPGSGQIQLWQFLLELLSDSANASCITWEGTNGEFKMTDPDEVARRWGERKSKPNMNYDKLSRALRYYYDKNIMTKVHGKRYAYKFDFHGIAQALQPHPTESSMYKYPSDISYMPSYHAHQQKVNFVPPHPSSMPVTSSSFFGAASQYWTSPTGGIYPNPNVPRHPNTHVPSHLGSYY
# How it was run: (§1)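 Binding signal is each hexamer's read frequency for a factor divided by its frequency in the tag-only sample. The factors were GST-fused human transcription factors from yeast, captured on glutathione beads, DNA-barcoded and pooled with that sample. Pools were incubated with 200 nmole of a random double-stranded 16-mer DNA library in Tris/NaCl/DTT/glycerol buffer at room temperature for 30 min, then washed, crosslinked with 0.1% formaldehyde, proximity-ligated with BsaI/T4 ligase (1 h, 37 °C), PCR-amplified and sequenced on an Illumina NextSeq500.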
# [2] = molecular target: T2, ELK1 (Homo sapiens, UniProt P19419 1-428)
# T2 sequence: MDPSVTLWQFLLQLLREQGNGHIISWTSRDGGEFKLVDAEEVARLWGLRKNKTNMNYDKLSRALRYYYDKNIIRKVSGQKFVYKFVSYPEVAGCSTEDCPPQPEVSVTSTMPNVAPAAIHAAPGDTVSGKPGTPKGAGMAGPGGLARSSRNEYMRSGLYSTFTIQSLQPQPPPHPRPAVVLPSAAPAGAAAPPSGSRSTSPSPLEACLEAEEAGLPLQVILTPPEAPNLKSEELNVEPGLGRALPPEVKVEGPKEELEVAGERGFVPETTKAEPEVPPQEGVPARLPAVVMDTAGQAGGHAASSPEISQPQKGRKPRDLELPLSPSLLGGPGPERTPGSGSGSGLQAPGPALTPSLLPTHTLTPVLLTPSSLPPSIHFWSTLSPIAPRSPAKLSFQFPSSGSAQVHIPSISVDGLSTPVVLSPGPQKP
# How it was run: as §1
# [3] = molecular target: T3, GABPA (Homo sapiens, UniProt Q06546 1-454)
# T3 sequence: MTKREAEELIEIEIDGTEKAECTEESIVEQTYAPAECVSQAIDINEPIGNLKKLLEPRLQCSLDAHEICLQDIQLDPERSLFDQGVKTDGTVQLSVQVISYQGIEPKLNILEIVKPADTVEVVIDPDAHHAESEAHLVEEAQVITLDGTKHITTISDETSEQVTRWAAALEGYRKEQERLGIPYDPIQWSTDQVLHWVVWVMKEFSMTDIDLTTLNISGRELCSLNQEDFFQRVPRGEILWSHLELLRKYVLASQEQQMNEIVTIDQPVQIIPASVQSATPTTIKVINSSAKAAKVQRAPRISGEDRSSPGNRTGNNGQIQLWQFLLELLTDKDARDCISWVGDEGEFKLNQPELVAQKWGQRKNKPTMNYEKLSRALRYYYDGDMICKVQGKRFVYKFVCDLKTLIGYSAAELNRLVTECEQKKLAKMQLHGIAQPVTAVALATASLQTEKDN
# How it was run: as §1
# [4] = molecular target: T4, ERG (Homo sapiens, UniProt P11308 1-479)
# T4 sequence: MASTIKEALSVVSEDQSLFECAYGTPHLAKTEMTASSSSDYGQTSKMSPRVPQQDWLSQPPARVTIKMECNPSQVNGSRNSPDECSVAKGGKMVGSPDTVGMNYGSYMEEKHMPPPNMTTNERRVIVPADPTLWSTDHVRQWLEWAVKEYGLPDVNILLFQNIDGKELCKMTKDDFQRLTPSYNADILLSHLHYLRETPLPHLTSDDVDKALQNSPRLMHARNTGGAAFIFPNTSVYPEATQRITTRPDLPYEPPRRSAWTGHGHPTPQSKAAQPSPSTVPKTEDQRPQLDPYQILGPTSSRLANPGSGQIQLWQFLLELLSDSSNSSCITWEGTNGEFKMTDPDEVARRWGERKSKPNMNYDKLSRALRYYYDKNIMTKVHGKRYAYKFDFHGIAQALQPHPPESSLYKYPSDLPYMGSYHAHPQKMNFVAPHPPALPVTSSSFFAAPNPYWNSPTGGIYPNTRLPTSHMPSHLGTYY
# How it was run: as §1
# [5] = molecular target: ELF1 (Homo sapiens, UniProt P32519 1-619)
# How it was run: as §1
# [6] = molecular target: T5, EHF (Homo sapiens, UniProt Q9NZC4 1-300)
# T5 sequence: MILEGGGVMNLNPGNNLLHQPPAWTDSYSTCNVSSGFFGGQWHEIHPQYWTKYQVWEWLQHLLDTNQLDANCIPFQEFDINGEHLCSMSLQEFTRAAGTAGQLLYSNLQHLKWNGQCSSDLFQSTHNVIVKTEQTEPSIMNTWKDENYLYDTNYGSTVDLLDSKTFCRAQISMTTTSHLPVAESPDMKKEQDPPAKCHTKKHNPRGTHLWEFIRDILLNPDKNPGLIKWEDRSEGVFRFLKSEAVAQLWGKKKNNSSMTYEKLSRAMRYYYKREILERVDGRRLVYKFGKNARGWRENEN
# How it was run: as §1
# [7] = molecular target: SPI1 (Homo sapiens, UniProt P17947 1-270)
# How it was run: as §1
# [8] = molecular target: SPIB (Homo sapiens, UniProt Q01892 1-262)
# How it was run: as §1
# [9] = molecular target: T6, ELK3 (Homo sapiens, UniProt P41970 1-407)
# T6 sequence: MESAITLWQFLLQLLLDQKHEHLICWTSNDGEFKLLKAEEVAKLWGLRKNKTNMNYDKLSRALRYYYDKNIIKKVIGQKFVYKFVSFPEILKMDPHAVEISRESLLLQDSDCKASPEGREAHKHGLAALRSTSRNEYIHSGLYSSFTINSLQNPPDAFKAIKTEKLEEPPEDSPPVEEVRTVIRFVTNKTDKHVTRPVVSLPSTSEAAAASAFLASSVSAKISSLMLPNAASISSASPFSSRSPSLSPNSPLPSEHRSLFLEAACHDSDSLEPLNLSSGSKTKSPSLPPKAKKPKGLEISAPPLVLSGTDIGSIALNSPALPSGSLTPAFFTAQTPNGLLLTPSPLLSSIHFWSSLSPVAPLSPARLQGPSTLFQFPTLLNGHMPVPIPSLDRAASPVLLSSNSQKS
# How it was run: as §1
# Sequence of SPIB (Q01892 whole entry): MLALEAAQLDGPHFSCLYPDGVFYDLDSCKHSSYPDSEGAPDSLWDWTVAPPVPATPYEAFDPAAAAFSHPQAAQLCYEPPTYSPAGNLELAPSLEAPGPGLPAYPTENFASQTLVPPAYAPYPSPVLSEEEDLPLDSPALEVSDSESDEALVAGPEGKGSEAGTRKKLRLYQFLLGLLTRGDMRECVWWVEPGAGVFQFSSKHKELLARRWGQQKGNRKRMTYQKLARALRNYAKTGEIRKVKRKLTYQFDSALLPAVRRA
# Sequence of ELF1 (P32519 whole entry): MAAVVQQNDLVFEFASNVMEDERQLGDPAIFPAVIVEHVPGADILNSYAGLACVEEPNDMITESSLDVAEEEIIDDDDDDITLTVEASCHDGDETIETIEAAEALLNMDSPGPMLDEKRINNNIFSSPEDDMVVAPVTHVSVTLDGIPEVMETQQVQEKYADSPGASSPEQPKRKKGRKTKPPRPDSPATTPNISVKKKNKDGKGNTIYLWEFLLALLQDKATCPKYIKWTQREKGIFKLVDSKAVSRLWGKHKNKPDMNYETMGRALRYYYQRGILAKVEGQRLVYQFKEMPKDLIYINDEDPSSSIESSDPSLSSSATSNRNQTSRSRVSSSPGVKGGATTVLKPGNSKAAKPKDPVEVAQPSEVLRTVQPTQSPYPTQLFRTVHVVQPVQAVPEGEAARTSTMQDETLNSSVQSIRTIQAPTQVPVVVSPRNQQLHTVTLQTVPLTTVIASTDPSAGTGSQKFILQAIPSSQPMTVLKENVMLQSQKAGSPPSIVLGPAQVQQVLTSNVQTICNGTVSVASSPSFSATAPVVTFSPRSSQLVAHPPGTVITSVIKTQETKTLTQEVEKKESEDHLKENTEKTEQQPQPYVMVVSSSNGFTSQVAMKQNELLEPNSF
Sequence,binding signal [1],binding signal [2],binding signal [3],binding signal [4],binding signal [5],binding signal [6],binding signal [7],binding signal [8],binding signal [9]
TTCAAC,"1.3 fold enrichment (6-mer frequency, TF over GST control)","1.31 fold enrichment (6-mer frequency, TF over GST control)","1.24 fold enrichment (6-mer frequency, TF over GST control)","1.26 fold enrichment (6-mer frequency, TF over GST control)","1.33 fold enrichment (6-mer frequency, TF over GST control)","1.32 fold enrichment (6-mer frequency, TF over GST control)","1.28 fold enrichment (6-mer frequency, TF over GST control)","1.38 fold enrichment (6-mer frequency, TF over GST control)","1.29 fold enrichment (6-mer frequency, TF over GST control)"
ATGCTA,"1.21 fold enrichment (6-mer frequency, TF over GST control)","1.2 fold enrichment (6-mer frequency, TF over GST control)","1.25 fold enrichment (6-mer frequency, TF over GST control)","1.27 fold enrichment (6-mer frequency, TF over GST control)","1.23 fold enrichment (6-mer frequency, TF over GST control)","1.28 fold enrichment (6-mer frequency, TF over GST control)","1.22 fold enrichment (6-mer frequency, TF over GST control)","1.21 fold enrichment (6-mer frequency, TF over GST control)","1.37 fold enrichment (6-mer frequency, TF over GST control)"
GCGACT,"1.15 fold enrichment (6-mer frequency, TF over GST control)","1.26 fold enrichment (6-mer frequency, TF over GST control)","1.13 fold enrichment (6-mer frequency, TF over GST control)","1.24 fold enrichment (6-mer frequency, TF over GST control)","1.22 fold enrichment (6-mer frequency, TF over GST control)","1.21 fold enrichment (6-mer frequency, TF over GST control)","1.2 fold enrichment (6-mer frequency, TF over GST control)","1.33 fold enrichment (6-mer frequency, TF over GST control)","1.25 fold enrichment (6-mer frequency, TF over GST control)"
ATAACT,"1.23 fold enrichment (6-mer frequency, TF over GST control)","1.21 fold enrichment (6-mer frequency, TF over GST control)","1.29 fold enrichment (6-mer frequency, TF over GST control)","1.22 fold enrichment (6-mer frequency, TF over GST control)","1.32 fold enrichment (6-mer frequency, TF over GST control)","1.24 fold enrichment (6-mer frequency, TF over GST control)","1.22 fold enrichment (6-mer frequency, TF over GST control)","1.36 fold enrichment (6-mer frequency, TF over GST control)","1.22 fold enrichment (6-mer frequency, TF over GST control)"
CCAAAA,"1.09 fold enrichment (6-mer frequency, TF over GST control)","1.13 fold enrichment (6-mer frequency, TF over GST control)","1.16 fold enrichment (6-mer frequency, TF over GST control)","1.12 fold enrichment (6-mer frequency, TF over GST control)","1.17 fold enrichment (6-mer frequency, TF over GST control)","1.15 fold enrichment (6-mer frequency, TF over GST control)","1.29 fold enrichment (6-mer frequency, TF over GST control)","1.12 fold enrichment (6-mer frequency, TF over GST control)","1.13 fold enrichment (6-mer frequency, TF over GST control)"
ATTGCG,"1.33 fold enrichment (6-mer frequency, TF over GST control)","1.06 fold enrichment (6-mer frequency, TF over GST control)","1.3 fold enrichment (6-mer frequency, TF over GST control)","1.16 fold enrichment (6-mer frequency, TF over GST control)","1.27 fold enrichment (6-mer frequency, TF over GST control)","1.28 fold enrichment (6-mer frequency, TF over GST control)","1.44 fold enrichment (6-mer frequency, TF over GST control)","1.1 fold enrichment (6-mer frequency, TF over GST control)","1.27 fold enrichment (6-mer frequency, TF over GST control)"
CATTTG,"1.23 fold enrichment (6-mer frequency, TF over GST control)","1.32 fold enrichment (6-mer frequency, TF over GST control)","1.28 fold enrichment (6-mer frequency, TF over GST control)","1.21 fold enrichment (6-mer frequency, TF over GST control)","1.24 fold enrichment (6-mer frequency, TF over GST control)","1.27 fold enrichment (6-mer frequency, TF over GST control)","1.29 fold enrichment (6-mer frequency, TF over GST control)","1.28 fold enrichment (6-mer frequency, TF over GST control)","1.2 fold enrichment (6-mer frequency, TF over GST control)"
